# An excerpt weighted towards active compounds, which were near 3.5% of everything screened.
# MITF primary: human MITF inhibition, primary screen; 0.91% of 650,000 active; AlphaScreen MITF homodimerization, bead proximity signal; O75030; inhibition, % at 2.6 µM; in the data active = inhibition above about 50%;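 note: 0% = vehicle wells with protein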
# Target sequence (O75030 whole entry, looked up): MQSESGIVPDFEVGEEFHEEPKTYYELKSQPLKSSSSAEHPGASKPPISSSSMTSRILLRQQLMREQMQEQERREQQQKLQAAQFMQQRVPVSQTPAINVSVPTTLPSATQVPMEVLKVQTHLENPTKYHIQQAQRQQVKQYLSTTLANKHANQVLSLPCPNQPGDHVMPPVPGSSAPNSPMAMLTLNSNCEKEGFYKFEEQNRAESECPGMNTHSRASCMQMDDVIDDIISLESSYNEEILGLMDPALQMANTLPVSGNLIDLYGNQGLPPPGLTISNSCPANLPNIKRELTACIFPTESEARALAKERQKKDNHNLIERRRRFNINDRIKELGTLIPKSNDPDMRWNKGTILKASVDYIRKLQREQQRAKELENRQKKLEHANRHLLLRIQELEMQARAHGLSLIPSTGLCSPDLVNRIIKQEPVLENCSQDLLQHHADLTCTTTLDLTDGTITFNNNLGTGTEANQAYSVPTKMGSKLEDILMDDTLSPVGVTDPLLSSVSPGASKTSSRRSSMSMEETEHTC
# FBW7 activator: activators of human E3 ligase FBW7. Q969H0. AlphaScreen FBW7–phospho-cyclin E peptide binding, activator screen. normalized activity (activation), % at 26.1 µM. 0.13% of 650,000 active; in the data active = normalized activity above about 1.9%;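 note: purified mutant Fbw7 with reduced substrate affinity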
# TEAD-YAP block: TEAD-YAP interaction inhibition | inhibition, % at 9.12 µM | 1.4% of 640,000 active | HEK-TIYL cells, TEAD-Gal4/YAP UAS-luciferase luminescence; in the data active = inhibition above about 32%;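 note: 0% = median of test compound wells and 100% = reference inhibitor wells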
# GPR151 activ: activates the human receptor GPR151. Q8TDV0. PathHunter beta-arrestin GPR151 cells, luminescence. activation, % at 11.2 µM. 1% of 650,000 active; in the data active = activation above about 4.9%;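 note: 0% = median of compound wells and 100% = cells with positive control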
# Starred values were filed as active, the others as inactive; ! = a repeat was not active.
SMILES,MITF primary,FBW7 activator,TEAD-YAP block,GPR151 activ
COC(=O)Cn1c(SCc2cc(C)ccc2C)nc2ccsc2c1=O,14.0,0.4,63.1*,-0.2
COc1cccc(C(=O)Nc2ccc(CC(=O)O)cc2)c1,-2.9,0.0,60.0*,-0.6
O=C(Cn1cnc2ccccc21)N1CCN(Cc2csc(-c3ccccc3)n2)CC1,20.9,-0.1,45.9*,1.5
c1cc(-n2cnc3c(NC4CC4)nc(N4CCN(Cc5ccc6c(c5)OCO6)CC4)nc32)cs1,-2.1,-0.1,36.7*,-0.5
Cc1ccc2[nH]c3nc(N/N=C/c4ccco4)nnc3c2c1,-3.9,-0.1,-31.7,0.3
O=[N+]([O-])c1ccc(S(=O)(=O)NCc2ccc3[nH]c4c(c3c2)CCCC4)cc1,12.3,0.2,-16.9,-1.2
Cc1c(C(=O)O)c(O)cc2c1C(=O)c1c(O)c([C@H]3O[C@H](CO)[C@@H](O)[C@H](O)[C@H]3O)c(O)c(O)c1C2=O,89.5*,-0.5,0.0,-1.5
CS(=O)(=O)c1nsc2nc(=O)c(C=C3C=C(Cl)C(=O)C(Cl)=C3)c(N)n12,18.3,-0.4,8.0,-0.9
CCn1nc(CN)c2ccccc2c1=O,0.4,0.2,43.0*,0.6
Cc1cccnc1NC(=O)C1CCCN(c2ccc(-n3ccnc3)nn2)C1 (stereo not given),14.6,0.2,-3.7,-1.6
CN1CC=C(/C=C/C2=Cc3ccccc3OC2)CC1,-4.0,-0.1,74.7*,-7.6
CNC(=S)NNC(=O)c1n[nH]c(=O)c2ccccc12,-1.1,-0.7,-6.2,0.9
CC(C)n1cnc2c(NCc3cccnc3)nc(N3CCCC3CO)nc21 (stereo not given),-3.0,-0.1,33.2*,-1.1
N/C(=N\OC(=O)c1ccc(F)cc1)c1ccc(Cl)cc1,1.2,0.0,-15.8,-0.4
CC(C)(C)c1nnc(NC(=O)c2ccc([N+](=O)[O-])cc2)s1,12.6,0.6,-2.4,-0.1
COc1ccc(Nc2nc(N3CCCCC3)nc3[nH]ncc23)cc1,6.8,0.5,40.4*,1.3
CC(=O)N(C1=C(N2CCCCC2)C(=O)c2ccccc2C1=O)c1ccc(C)cc1,23.5,-0.1,-11.7,-0.5
COc1ccc(CNC(=O)C2CC(c3ccccc3F)=NO2)cc1 (stereo not given),-10.6,0.1,-0.4,0.0
CCOC(=O)C1CCN(c2nc3ccc(CC)cc3s2)CC1,-5.0,0.9,55.5*,-1.3
Cc1ccc(C(=O)Nc2ccc(O)c(C)c2)cc1,-4.5,-0.1,93.2*,-4.8
CSc1ccc(CN2CCC(O)CC2)cc1,9.3,0.0,-0.2,-0.3
CN(Cc1ccc(F)cc1)C(=O)CC1C(=O)NCCN1C (stereo not given),-6.7,0.0,-4.6,0.8
CN(Cc1n[nH]c2c1CCCC2)C(=O)COc1ccc(N(C)Cc2ccc(F)cc2)nn1,11.3,0.7,22.1,-1.4
CCCCN(CC)C(=O)CSc1nc2n[nH]c(C)c2c(=N)n1-c1cccc(OC)c1,24.7,0.8,23.6,-0.9
COc1ccc(/C=N/NC(=O)c2ccccc2O)cc1Cn1cc([N+](=O)[O-])cn1,0.1,0.1,-8.3,-0.9
SMILES,MITF primary,FBW7 activator,TEAD-YAP block,GPR151 activ
O=c1oc2cc(O)ccc2cc1-c1nc(-c2ccccc2)cs1,4.5,0.4,-1.2,-1.0
CCOc1cccc2c1OC(c1ccc(OC)cc1)N1N=C(c3cccc(OC)c3)CC21 (stereo not given),-7.1,-0.1,46.9*,-1.7
Cc1ccc2c(c1)sc1nc(-c3cc4ccccc4oc3=O)cn12,-2.6,0.0,65.6*,-0.1
CN(C)c1ccc(-c2cnc3ccc(NCc4ccc5c(c4)OCO5)nn23)cc1,7.5,0.0,54.6*,-0.4
c1ccc(-c2csc(N3CCN(c4ncccn4)CC3)n2)cc1,20.4,0.6,-50.5,0.0
Oc1ccc(C2=Nn3c(nnc3-c3cccc(F)c3)SC2)cc1O,2.3,-0.5,60.5*,-0.9
OCCCNc1ccc2ncc(-c3ccsc3)n2n1,-0.2,0.8,51.0*,-1.6
CC(=O)Nc1ccnn1C1CCN(Cc2cccc(Oc3ccccc3)c2)CC1,-17.4,-0.1,-5.4,0.3
O=C(Nc1ccc2c(c1)CCC2)c1ccc2c(c1)OCO2,14.7,-0.1,58.9*,-5.5
O=C(O)CCCCCN1C(=O)CSC1=S,-13.2,0.0,32.5*,-1.0
CCCCC(=O)Nc1ccc(C(=O)N2CCc3ccccc3C2)cc1,10.5,0.3,5.7,-1.0
CC(=O)c1ccc(N2CCN(S(=O)(=O)c3ccc4c(c3)CC(C)N4C(C)=O)CC2)cc1 (stereo not given),-7.1,-0.1,41.3*,0.0
O=C(Nc1ccccc1C(=O)N1CCCC1)c1ncoc1-c1ccccc1C(F)(F)F,-11.7,0.0,62.9*,0.0
O=C(NC(C(=O)Nc1ccc(Br)cc1)C12CC3CC(CC(C3)C1)C2)c1ccccc1 (stereo not given),2.8,0.0,4.5,2.4
OCc1ccc(-c2cnc3ccc(NCc4ccc(F)cc4)nn23)cc1,7.3,0.0,25.1,-0.8
OCCC1CCCCN1c1ccnc2c(-c3ccc(O)cc3)cnn12 (stereo not given),-4.1,0.2,92.8*,-1.1
CC(=O)Nc1cccc(NC(=O)c2cc([N+](=O)[O-])ccc2Cl)c1,13.6,0.5,17.7,-0.2
O=C(O)CCCc1nc(-c2ccccc2Cl)no1,23.8,0.0,-1.0,1.4
O=C1c2ccccc2C(=O)c2c(NCCCN(CCO)CCO)cccc21,15.3,-0.6,41.0*,0.6
COc1ccc(CN2CCC(N3CCCCC3)CC2)c(OC)c1,25.4,0.1,1.2,-0.5
CCOC(=O)c1sc2ncnc(Nc3cccc(C)c3)c2c1C,7.8,0.0,1.5,-1.4
Cc1ccc(-n2[nH]c(C)c(C=Nc3ccc(S(=O)(=O)Nc4ccccc4)cc3)c2=O)cc1C,-7.1,-0.3,-3.5,-0.5
COc1ccc(C(=O)Nc2nc3c(s2)CCCC3)c(OC)c1,4.2,-0.2,94.8*,-10.0
COc1cc(CN2CCc3nncn3CC2)cc2c1OCO2,-0.3,0.1,6.4,2.5
CCOC(=O)c1cnc2ccccc2c1Nc1ccc(O)cc1,-4.0,-0.1,-0.7,1.2
SMILES,MITF primary,FBW7 activator,TEAD-YAP block,GPR151 activ
Cc1ccc2nc(-c3cccc(NC(=S)NC(=O)c4ccco4)c3)oc2c1,-5.7,0.1,-53.7,-1.8
COc1cccc(C(=O)Nc2c3c(nn2C(C)(C)C)CSC3)c1OC,13.3,0.2,-4.1,-0.3
COC(=O)c1c(N)sc(C(=O)Nc2cc(C)ccc2C)c1C,6.5,0.2,79.3*,-3.0
Cc1ccc2nc(-c3cccc(Br)c3)cn2c1,30.4,0.1,85.3*,-7.0
CC1CC(C)CN(C(=O)/C=C/c2ccc(F)cc2)C1 (stereo not given),-9.7,-0.2,-59.7,0.6
NNc1nc(-c2ccc(O)c(O)c2)cs1,102.7*,-0.4,5.6,0.2
NC(=O)C1CCN(C(=S)NC(=O)c2ccc(Cl)cc2)CC1,6.9,2.3*,-5.7,-0.3
C=CCc1cc(OC)ccc1OCCCNCCO,39.9,0.2,0.1,3.9
CC(=O)NCCNC(=O)c1nonc1N,-5.7,0.1,7.6,0.0
